From PubChem BioAssay (EPA / NIEHS)
Activity calls are given as the source filed them. Rule for the calls: active = hit-call score of the fitted dose curve at least 0.9, where 1 is the maximum; inactive = score below 0.9.

assay: APR_HepG2_MitoMass_72hr: Apredica 72-hour HepG2 Assay for Mitochondrial Mass (AID 2282924); settings: high-content imaging, actives raise or lower the signal;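 note: MitoTracker Red CMXRos stain intensity per cell imaged as mitochondrial mass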
Experimental: APR_HepG2_72hr is a cell-based, multiplexed-readout assay that uses HepG2, a human liver cell line, with measurements taken at 72 hours after chemical dosing in a 384-well plate.APR_HepG2_MitoMass_72hr is one of 10 assay component(s) measured or calculated from the APR_HepG2_72hr assay. It is designed to make measurements of cell phenotype, a form of morphology reporter, as detected with fluorescence intensity signals by HCS Fluorescent Imaging technology.Data from the assay component APR_HepG2_MitoMass_72hr was analyzed into 1 assay endpoint. This assay endpoint, APR_HepG2_MitoMass_72hr, was analyzed with bidirectional fitting relative to DMSO as the negative control and baseline of activity. Using a type of morphology reporter, gain or loss-of-signal activity can be used to understand changes in the signaling. Furthermore, this assay endpoint can be referred to as a primary readout, because this assay has produced multiple assay endpoints where this one serves a signaling function. To generalize the intended target to other relatable targets, this assay endpoint is annotated to the cell morphology intended target family, where the subfamily is organelle conformation.
Cells were treated with dimethyl sulfoxide (DMSO) as a solvent control at a final concentration of 0.5% v/v or with compounds in DMSO with a resulting final DMSO concentration of 0.5% v/v. Compound treatment was done at concentrations of 0.39, 0.78, 1.56, 3.12, 6.24, 12.5, 25, 50, 100, and 200 uM in duplicate on each plate. Cells were treated with compounds for 1, 24, or 72 hr. Carbonyl […] m-chloro-phenylhydrazone (CCCP) and taxol were used as positive controls for mitochondrial function and cytoskeletal stability, respectively; DMSO served as the negative control for this experiment. Cells were fixed by the direct addition of 50 uL formaldehyde in Hank's Balanced Salt Solution (HBSS) to a final concentration of 3.7%. After incubation in the fixation medium for 30 min at room temperature (293-298 K), cells were rinsed twice with HBSS and treated with cell permeabilization buffer (16 uL of 0.5% Triton X-100) for 10 min at room temperature (293-298 K) before labeling. For mitochondrial membrane potential and mitochondrial measurements, pre-fixed cells were incubated with 50 uL of MitoTracker Red CMXRos (Invitrogen) at a concentration of 250 nM for 30 min before fixation. In the remaining cases, post-fixed cells were labeled by incubation with a multiplexed mixture of primary antibodies in HBSS for 60 min at room temperature (293-298 K) to detect immunoreactivity of c-Jun (1:500), phospho-histone H3 (1:100), phospho-histone H2A.x (1:200), p53 (1:400), alpha-tubulin (1:200) and Hoechst 33342 (2 ug/mL). Cells were labeled for multiplexed imaging on two separate plates: a) Hoechst 33342, MitoTracker Red, phospho-histone H3, and alpha-tubulin, and b) Hoechst 33342, phospho-histone H2A.x, and c-Jun. A final rinse with HBSS (50 uL) was performed before analysis. The primary and secondary antibodies for the proteins were phospho-histone H3 (rabbit anti-phospho-histone H3 and FITC-donkey anti-rabbit IgG), phospho-histone H2A.x (mouse anti-phospho-histone H2A.x and FITC-donkey anti-mouse IgG), c-Jun (rabbit anti-phospho-c-Jun and Cy3-donkey anti-rabbit IgG), p53 (sheep anti-p53 and Cy5-donkey anti-sheep IgG), alpha-tubulin (mouse anti-alpha-tubulin and Cy5-donkey anti-mouse IgG). These antibodies are available as the CellCiphr HepG2 assay kit (Millipore).Digital images of each well were captured using a Cellomics ArrayScan VTI (Thermo Scientific Cellomics) (0.8 NA objective, 0.63x optical coupler, and XF-93 filter set) at 20x magnification. The images were acquired using the autofocus feature of the ArrayScan instrument, which entails the following steps. First, the camera focuses on channel 1 (Hoechst 33342), where nuclei are identified. Second, a Z offset of 1 um is used for capturing mitochondria (MitoTracker Red). […]

Question: With `CCOP(=S)(OCC)Oc1nc(Cl)n(C(C)C)n1` as the molecule, how does the outcome read?
Answer: inactive

Question: With `CC1(C)CON(Cc2ccccc2Cl)C1=O` as the molecule, how does the outcome read?
Answer: inactive

Question: With `Clc1cccc(C(Cl)(Cl)Cl)n1` as the molecule, how does the outcome read?
Answer: inactive

Question: With `CO/N=C(/C1=NOCCO1)c1ccccc1Oc1ncnc(Oc2ccccc2Cl)c1F` as the molecule, how does the outcome read?
Answer: inactive

Question: Which outcome does the source give for `C=C(C)CN(CC)c1c([N+](=O)[O-])cc(C(F)(F)F)cc1[N+](=O)[O-]` here?
Answer: inactive

Question: Which outcome does the source give for `O=C(Nc1ccccc1-c1ccc(Cl)cc1)c1cccnc1Cl` here?
Answer: inactive

Question: With `CCCCC(O)(Cn1cncn1)c1ccc(Cl)cc1Cl` (stereo not given) as the molecule, how does the outcome read?
Answer: inactive

Question: Which outcome does the source give for `CC(C)N1C(=O)c2ccccc2NS1(=O)=O` here?
Answer: inactive

Question: With `COC(=O)NC(=S)Nc1ccccc1NC(=S)NC(=O)OC` as the molecule, how does the AC50 read?
Answer: 41.6 µM (active)

Question: With `CC(C)Oc1cccc(NC(=O)c2ccccc2C(F)(F)F)c1` as the molecule, how does the outcome read?
Answer: inactive

Question: Which outcome does the source give for `CC(C)Nc1nc(Cl)nc(NC(C)C)n1` here?
Answer: inactive

Question: With `CCOc1cc(C(C)(C)C)ccc1C1COC(c2c(F)cccc2F)=N1` (stereo not given) as the molecule, how does the outcome read?
Answer: inactive

Question: For `Cn1c(-c2ccccc2)cc(-c2ccccc2)[n+]1C`, which outcome is on record?
Answer: inactive

Question: Which outcome does the source give for `COC(=O)c1c(C(F)F)nc(C(F)(F)F)c(C2=NCCS2)c1CC(C)C` here?
Answer: inactive

Question: With `CSC(=O)c1c(C(F)F)nc(C(F)(F)F)c(C(=O)SC)c1CC(C)C` as the molecule, how does the outcome read?
Answer: inactive

Question: Which outcome does the source give for `C=CCOC(=O)C(C)(C)OC(=O)c1cc(-n2c(=O)cc(C(F)(F)F)n(C)c2=O)ccc1Cl` here?
Answer: inactive

Question: Which outcome does the source give for `COC(=O)NS(=O)(=O)c1ccc(N)cc1` here?
Answer: inactive

Question: Which outcome does the source give for `CCCC(=NOCC)C1=C(O)CC(CC(C)SCC)CC1=O` (stereo not given) here?
Answer: inactive

Question: Which outcome does the source give for `CCSC(=O)N1CCCCCC1` here?
Answer: inactive

Question: Which outcome does the source give for `CCNC(=O)NC(=O)C(C#N)=NOC` here?
Answer: inactive

Question: With `O=P(O)(O)CCCl` as the molecule, how does the outcome read?
Answer: inactive

Question: Which outcome does the source give for `COP(=S)(OC)Oc1ccc([N+](=O)[O-])c(C)c1` here?
Answer: inactive

Question: With `COCc1cnc(C2=NC(C)(C(C)C)C(=O)N2)c(C(=O)O)c1` (stereo not given) as the molecule, how does the outcome read?
Answer: inactive

Question: With `Cc1nc(N(C)C)nc(OC(=O)N(C)C)c1C` as the molecule, how does the outcome read?
Answer: inactive

Question: For `CC1(C)CCC(=Cc2ccc(Cl)cc2)C1(O)Cn1cncn1` (stereo not given), which outcome is on record?
Answer: inactive

Question: Which outcome does the source give for `CCNP(=S)(OC)O/C(C)=C/C(=O)OC(C)C` (stereo not given) here?
Answer: inactive

Question: For `CNC(=O)N(C)c1nnc(C(C)(C)C)s1`, which outcome is on record?
Answer: inactive

Question: Which outcome does the source give for `CCCN(CC)CC1COC2(CCC(C(C)(C)C)CC2)O1` (stereo not given) here?
Answer: inactive

Question: For `CCOP(=O)(OCC)Oc1nc(Cl)c(Cl)cc1Cl`, which outcome is on record?
Answer: inactive

Question: With `COP(=S)(OC)SCn1nnc2ccccc2c1=O` as the molecule, how does the outcome read?
Answer: inactive

Question: Which outcome does the source give for `CCOc1nc(F)cc2nc(S(=O)(=O)Nc3c(Cl)cccc3Cl)nn12` here?
Answer: inactive

Question: Which outcome does the source give for `CC1(C)C(C(=O)OC(C#N)c2cccc(Oc3ccccc3)c2)C1(C)C` (stereo not given) here?
Answer: inactive

Question: Which outcome does the source give for `COC(=O)N(C(=O)N1CO[C@@]2(C(=O)OC)Cc3cc(Cl)ccc3C2=N1)c1ccc(OC(F)(F)F)cc1` here?
Answer: inactive

Question: For `CN=C=S`, which outcome is on record?
Answer: inactive

Question: With `N#Cc1c[nH]cc1-c1cccc2c1OC(F)(F)O2` as the molecule, how does the AC50 read?
Answer: 3.5 µM (active)

Question: Which outcome does the source give for `COc1cc(OC)nc(NC(=O)NS(=O)(=O)c2ncccc2OCC(F)(F)F)n1` here?
Answer: inactive

Question: Which outcome does the source give for `CC(C)=CC1C(C(=O)OCc2coc(Cc3ccccc3)c2)C1(C)C` (stereo not given) here?
Answer: inactive

Question: For `COP(=O)(OC)O/C(C)=C/C(=O)N(C)C`, which outcome is on record?
Answer: inactive

Question: Which outcome does the source give for `CCOc1nc(C(Cl)(Cl)Cl)ns1` here?
Answer: inactive

Question: With `CC(C)C1(C)N=C(c2ncccc2C(=O)O)NC1=O` (stereo not given) as the molecule, how does the outcome read?
Answer: inactive
